Test results as given in PubChem BioAssay (NCI).
The panel holds about 79,000 compounds, 15% with a hit somewhere; the sample as a whole holds those more often. The source made the active and inactive calls. Rule as the data show it: active = growth inhibition above about 70%; inactive = the rest.

What was measured:
[1] = NCI Yeast Anticancer Drug Screen. Data for the sgs1 strain (AID 173);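 also: 0% = growth of vehicle-only control cultures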; conditions: S. cerevisiae sgs1 mutant, active compounds read high
Outline: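 Strain with an altered DNA repair or cell cycle pathway exposed to compound. Growth then measured. Value = inhibition versus vehicle control.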

[2] = NCI Yeast Anticancer Drug Screen. Data for the mlh1 rad18 strain (AID 175); conditions: S. cerevisiae mlh1 rad18 strain growth inhibition, active compounds read high
Outline: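 A repair-deficient yeast strain is exposed to test compound, and growth is scored relative to vehicle-treated controls.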

[3] = NCI Yeast Anticancer Drug Screen. Data for the rad18 strain (AID 177); conditions: S. cerevisiae rad18 mutant growth inhibition, active compounds read high
Outline: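 DNA-repair-defective yeast; compound treatment; growth inhibition scored against vehicle.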

[4] = NCI Yeast Anticancer Drug Screen. Data for the rad52 strain (AID 147);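 also: 0% = growth of vehicle-treated control cultures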; conditions: S. cerevisiae rad52 mutant growth inhibition, active compounds read high
Outline: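 Growth of repair-deficient yeast cells was compared between compound-treated and vehicle-treated cultures to give percent inhibition.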

[5] = NCI Yeast Anticancer Drug Screen. Data for the wt1 strain (AID 149);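 also: 0% = growth of vehicle-treated wt1 cultures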; conditions: S. cerevisiae wt1 strain (SPY 50644) growth inhibition, active compounds read high
Outline: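 Measured: growth of wt1 yeast under compound versus vehicle treatment, reported as inhibition.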

[6] = NCI Yeast Anticancer Drug Screen. Data for the rad50EPP+ strain (AID 151);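 also: 0% = growth of vehicle-treated control cultures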; conditions: S. cerevisiae rad50 mutant strain, active compounds read high
Outline: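 Measured: growth inhibition of rad50EPP+ yeast. Reference: vehicle-treated controls. Screen uses strains with defined genetic alterations in DNA damage repair or cell cycle control.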

[7] = NCI Yeast Anticancer Drug Screen. Data for the mgt1 strain (AID 153); conditions: S. cerevisiae mgt1 mutant growth inhibition, active compounds read high
Outline: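 Compounds were applied to mgt1 mutant yeast, and growth was then compared against vehicle-treated control cultures to give percent inhibition.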

[8] = NCI Yeast Anticancer Drug Screen. Data for the rad50 strain (AID 155);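 also: 0% = growth of vehicle-only cultures of the same strain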; conditions: S. cerevisiae rad50 strain growth inhibition, active compounds read high
Outline: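 Growth of the mutant yeast was measured after compound exposure and referenced to vehicle-treated cultures.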

[9] = NCI Yeast Anticancer Drug Screen. Data for the mec2-1 strain (AID 157); conditions: S. cerevisiae mec2-1 strain, active compounds read high
Outline: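 Compounds were applied to mec2-1 yeast cells. Their growth was then compared with that of vehicle-treated cultures to give growth inhibition.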

[10] = NCI Yeast Anticancer Drug Screen. Data for the sgs1 mgt1 strain (AID 161);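 also: 0% = growth of cultures given vehicle only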; conditions: S. cerevisiae sgs1 mgt1 strain, active compounds read high
Outline: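 Percent growth inhibition was derived by comparing compound-exposed mutant yeast with vehicle-exposed cultures. The strain carries alterations in DNA damage repair.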

[11] = NCI Yeast Anticancer Drug Screen. Data for the CLN2oe strain (AID 163);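 also: 0% = growth of vehicle-only control cultures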; conditions: S. cerevisiae CLN2oe strain, active compounds read high
Outline: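 Cells of an engineered yeast line with disturbed cell-cycle regulation are treated with compound. Inhibition of growth is then calculated relative to the vehicle-treated reference.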

[12] = NCI Yeast Anticancer Drug Screen. Data for the cln2 rad14 strain (AID 165);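 also: 0% = growth equal to vehicle treated cultures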; conditions: S. cerevisiae cln2 rad14 strain, active compounds read high
Outline: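 Strain: cln2 rad14 yeast, altered in cell cycle control and DNA damage repair. Read-out: growth inhibition vs vehicle.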

[13] = NCI Yeast Anticancer Drug Screen. Data for the bub3 strain (AID 167); conditions: S. cerevisiae bub3 mutant strain, active compounds read high
Outline: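 Whole-cell yeast assay. The mutant strain was incubated with compounds, and growth inhibition was determined by comparison with vehicle-treated cells.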

[14] = NCI Yeast Anticancer Drug Screen. Data for the wt2 strain (AID 169);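 also: 0% = growth of vehicle-treated yeast cultures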; conditions: S. cerevisiae wt2 strain growth inhibition, active compounds read high
Outline: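 Growth of compound-treated yeast is measured and expressed as inhibition relative to vehicle-only controls.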

[15] = NCI Yeast Anticancer Drug Screen. Data for the mlh1 strain (AID 171);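 also: 0% = growth of vehicle-treated control cultures of the same strain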; conditions: S. cerevisiae mlh1 strain growth inhibition, active compounds read high
Outline: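 Test agents were incubated with yeast bearing a defined DNA damage repair or cell cycle control alteration; values are growth inhibition normalised to vehicle-treated cultures.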

[16] = at 5.0 µM (retest, dose inferred, filed as 0.5)
[17] = at 50.0 µM (retest, dose inferred, filed as 5.0)

Measured: growth inhibition

CCOC(=O)c1cnc2cc(C(F)(F)F)ccc2c1N=[N+]=[N-]
active: [1]; at 33.0 µM 75% | [1]; at 100.0 µM 94% | [3]; at 100.0 µM 88%
inactive: [2]; [16] -4% | [2]; [17] 12% | [2]; at 50.0 µM 59.9% | [3]; at 1.2 µM 15% | [3]; at 3.7 µM 22% | [3]; at 11.0 µM 33% | [3]; at 33.0 µM 58%

CSC(=S)Nc1cc(C)ccn1
inactive: [4]; at 1.2 µM -5% | [4]; at 3.7 µM 6% | [4]; at 11.0 µM 37% | [4]; at 33.0 µM 38% | [5]; at 1.2 µM -9% | [5]; at 3.7 µM -3% | [5]; at 11.0 µM 17% | [5]; at 33.0 µM 32% | [6]; at 1.2 µM -7% | [6]; at 3.7 µM -15% | [6]; at 11.0 µM 29% | [7]; at 1.2 µM -34% | [7]; at 3.7 µM -27% | [7]; at 11.0 µM 37% | [7]; at 33.0 µM 23% | [8]; at 1.2 µM 12% | [8]; at 3.7 µM 15% | [8]; [16] 60% | [8]; at 11.0 µM 64% | [9]; at 1.2 µM -19% | [9]; at 3.7 µM -25% | [9]; [16] 52% | [9]; at 11.0 µM 39% | [9]; at 33.0 µM 50% | [10]; [16] -11% | [11]; at 1.2 µM 20% | [11]; at 3.7 µM 3% | [11]; at 11.0 µM 31% | [11]; at 33.0 µM 26% | [12]; [16] 39% | [13]; at 1.2 µM -8% | [13]; at 3.7 µM 50% | [13]; [16] 8% | [13]; at 11.0 µM 41% | [13]; at 33.0 µM 30% | [14]; at 1.2 µM -7% | [14]; at 3.7 µM -13% | [14]; at 11.0 µM 23% | [14]; at 33.0 µM 23% | [15]; at 1.2 µM 0% | [15]; at 3.7 µM -4% | [15]; at 11.0 µM 54% | [15]; at 33.0 µM 51% | [1]; at 1.2 µM -11% | [1]; at 3.7 µM -3% | [1]; at 11.0 µM 46% | [1]; at 33.0 µM 52% | [2]; [16] 50% | [3]; at 1.2 µM -23% | [3]; at 3.7 µM -29% | [3]; at 11.0 µM 15% | [3]; at 33.0 µM 39%
active: [4]; at 100.0 µM 82% | [5]; at 100.0 µM 79% | [6]; at 33.0 µM 89% | [6]; at 100.0 µM 91% | [7]; at 100.0 µM 76% | [8]; at 33.0 µM 84% | [8]; [17] 99% | [8]; at 50.0 µM 84.8% | [8]; at 100.0 µM 92% | [9]; [17] 99% | [9]; at 50.0 µM 70.3% | [9]; at 100.0 µM 84% | [10]; [17] 90% | [10]; at 50.0 µM 81.2% | [11]; at 100.0 µM 74% | [12]; [17] 86% | [12]; at 50.0 µM 83% | [13]; [17] 94% | [13]; at 50.0 µM 86% | [13]; at 100.0 µM 83% | [14]; at 100.0 µM 70% | [15]; at 100.0 µM 85% | [1]; at 100.0 µM 93% | [2]; [17] 99% | [2]; at 50.0 µM 83.8% | [3]; at 100.0 µM 75%
